CCT modulator = High-Throughput Screening for Modulators of Cytosolic Chaperonin Activity; actives 0.3% (n = 360,000); purified chaperonin ATPase assay, HTRF ADP detection, 30 min; activity change, % (no concentration beside the values), hits read low; in the data active = activity change below about -30%
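Nucleotide hydrolysis assay: TRiC at 20–40 nM final (set by batch activity) with 10 uM ATP, 30 min at 37 °C, in presence of 76 uM compound. Detection by competitive ADP HTRF, 30 min ambient.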
A549 viability = Nrf2 qHTS screen for inhibitors: counterscreen for cytotoxicity; actives 0.16% (n = 390,000); A549 ARE-Fluc cells, CellTiter-Fluor viability, 18-24 h; Potency, µM (series often up to 46 µM), most hits filed as inhibitors
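A549 ARE_Fluc cells in 5% FBS OPTI-MEM were exposed to compounds in concentration-response for 18-24 h at 37 deg C. Viability was read by CellTiter-Fluor fluorescence (Ex 405/Em 525) after 30 min, before the luciferase read.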
Nrf2 inh = Nrf2 qHTS screen for inhibitors; Potency, µM (titrated, usually from 46 µM), most hits filed as inhibitors; actives 2.1% (n = 360,000); A549 ARE-Fluc reporter, luciferase luminescence, 18-24 h; AID 504444, 2011; also: nearly all actives have a fitted effect of over 60% in size
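Two sequential reads on A549 ARE_Fluc cells exposed to compound for 18-24 h: a CellTiter-Fluor fluorescence read for viability, then a luciferase luminescence read for Nrf2/ARE activity.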
TCR act = Activators of T cell receptors: qHTS campaign | primary human leukocytes, anti-CD3, IL-2 HTRF, 48 h | Potency, µM (highest dose often 9.22 µM), hits mostly activators | 330,000 tested, under 10 active | AID 504894, 2011
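Human primary leukocytes + a-CD3 beads + cpd, 48 hr; IL-2 in supernatant by HTRF (ex 320nm / em 665nm). No co-stimulatory signal supplied.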
AT treatment = qHTS Assay for Identifying a Potential Treatment of Ataxia-Telangiectasia; F2112 A-T fibroblasts, KAP-1 phosphorylation AlphaLISA; neocarzinostatin DNA damage 30 min before lysis; Potency, µM (doses to about 57.5 µM), actives largely listed as activators; actives 0.19% (n = 320,000); also: nearly all actives have a fitted effect of over 45% in size
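ATM-like activity read as KAP-1 phosphorylation via AlphaLISA donor/acceptor antibody pairs after lysis and 6 hr at 25C. Cells were ATM-null patient fibroblasts (F2112, hTERT), dosed 60 min, then exposed to the DSB inducer NCS for 30 min.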
Nrf2 ARE act = qHTS of Nrf2 Activators. AREc32 ARE-luciferase reporter (MCF7-derived line), luminescence, 24 h. Potency, µM (series often up to 46.1 µM), hits mostly activators. actives 0.31% (n = 410,000); also: nearly all actives have a fitted effect of over 65% in size
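Nrf2 activation is followed as ARE-luciferase induction in the AREc32 line after one day of compound treatment; luminescence is read with Steady-Glo.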
Of the large screens only hits and unclear results are named; the others gave an inactive call. Compounds with a hit are over-represented: about 2.6% of the library has one in this group of screens. Unless noted, calls follow the shape of the dose curve; as a rule, active = well fitted curve in the direction sought with a large enough effect; inconclusive = small, poorly fitted or top-dose-only effect, or another doubt; inactive = no such curve, though single readings can be large; an effect the other way counts as inactive or inconclusive.

COc1ccc(NC(=O)Nc2ccccc2SC)cc1	Nrf2 inh inconclusive
CC(OC(=O)c1ccc2c(c1)OCCO2)C(=O)NC1CCCCC1C (stereo not given)	Nrf2 inh 18µM
NC1=NC[C@H](c2ccccc2)N1CCCCC1CCCCC1	none
O=C(Nc1cc(OC(=O)C(F)(F)F)c2nonc2c1OC(=O)C(F)(F)F)C(F)(F)F	A549 viability inconclusive (no result: CCT modulator, TCR act, AT treatment, Nrf2 ARE act)
CN(C)CCCNc1ncnc2ccc(-c3ccc4c(c3)OCO4)cc12	Nrf2 inh inconclusive (no result: CCT modulator, TCR act, AT treatment, Nrf2 ARE act)
Cc1ccc(NC(=O)Cn2nnnc2-c2ccccc2N)cc1	none (no result: CCT modulator, TCR act, AT treatment)
CC(C)CCNC(=O)CN1C(=O)CSc2ccc(S(=O)(=O)N3CCC(C)CC3)cc21	none (no result: CCT modulator, Nrf2 inh, TCR act, AT treatment)
CSc1ccccc1NC(=O)Nc1ccc(Cl)cc1	Nrf2 inh 7.3µM (no result: TCR act)
CC(C)c1ccc(/C=C/C(=O)Nc2ccc(CN3CCOCC3)cc2)cc1	A549 viability inconclusive, Nrf2 inh 23µM
COc1ccc2nccnc2c1[N+](=O)[O-]	none
Cc1cccc(NC(=O)CSc2nc(C)c(CC(=O)c3ccc(Br)cc3)c(C)c2C#N)c1C	Nrf2 inh inconclusive
CSc1ccc(Cl)c(C(=O)NCCOc2ccccc2)c1	Nrf2 inh inconclusive
Cc1ccc(-c2csc(NC(=O)c3ccc4c(=O)n5c(nc4c3)CCCCC5)n2)cc1	Nrf2 inh 5.2µM
CCOc1ccc(Oc2ccccc2NS(=O)(=O)c2ccc(CCC(=O)O)cc2)cc1	Nrf2 inh 10µM
CCc1ccc(N2CC(C(=O)NC3CCCCC3C)CC2=O)cc1 (stereo not given)	none
CC(=C/c1ccccc1)/C=N/NC(=O)c1ccc2nc[nH]c2c1	none
CCC(Oc1ccc(C)cc1)C(=O)Nc1ccc(S(=O)(=O)Nc2cc(C)on2)cc1 (stereo not given)	Nrf2 inh inconclusive
CCCCc1c(C)c(C#N)c2[nH]c3ccccc3n2c1=O	A549 viability inconclusive, Nrf2 inh 18µM
CCc1ccc(C(=O)c2cn(CC(=O)Nc3ccc(OC)c(OC)c3)c3ccc(C)cc3c2=O)cc1	none (no result: CCT modulator, TCR act, AT treatment)
CCCNc1nc2c(c(=O)n(C)c(=O)n2C)n1Cc1ccc(F)cc1	Nrf2 inh 15µM
Cc1ccc(S(=O)(=O)CCC(=O)Nc2nc(-c3cccnc3)cs2)cc1	none
COc1ccc(CC(=O)NCc2nn(-c3ccccc3)nc2C)cc1OC	none
O=C(NCC1CCN(c2ccc(S(=O)(=O)N3CCOCC3)cc2)CC1)Nc1ccccc1F	none
Cn1cc(CN2CCC(C(=O)NC(c3ccc(F)cc3)c3ccc4ccccc4n3)CC2)c2ccccc21 (stereo not given)	none (no result: A549 viability, Nrf2 inh, TCR act, AT treatment)
O=C(/C=C/c1ccc(F)cc1)Nc1ccc(S(=O)(=O)N2CCOCC2)cc1	Nrf2 inh inconclusive
COc1cc2cnc(-c3ccsc3)cc2cc1OC	Nrf2 ARE act 4.5µM
CCOC(=O)NC(=O)COC(=O)CCCSc1nc2ccccc2s1	Nrf2 inh 18µM
O=C(NCc1ccccc1)c1nc2ccccc2s1	none
COc1ccc(/C=N/n2cnn(Cc3ccccc3Cl)c2=S)cc1OC	Nrf2 inh 18µM
CN1CCN(CC(=O)N2c3ccccc3Sc3ccccc32)CC1	none
O=C(Nc1ccccc1)c1ccc(S(=O)(=O)NCC2CCCO2)cc1 (stereo not given)	none
Cn1c(=O)c([N+](=O)[O-])c(NCc2ccccc2)c2ccccc21	CCT modulator -56
O=C(CCNC(=O)c1ccc(Br)cc1)OCc1ccccc1Cl	none
CC(C)c1ccc(NC(=O)CC2NCCNC2=O)cc1 (stereo not given)	Nrf2 inh inconclusive (no result: CCT modulator, TCR act, AT treatment)
CCOC(=O)CSc1nc2ccc(NC(=O)COc3ccccc3)cc2s1	none (no result: CCT modulator, TCR act, AT treatment)
Cn1c(=O)c2c([nH]c(=S)n2Cc2ccc(Cl)cc2)n(C)c1=O	CCT modulator -84
CNC(=S)N(CCO)Cc1cc2cc3c(cc2[nH]c1=O)OCCO3	AT treatment 2.8µM
CSc1ccc(NC(=O)Nc2cccn(Cc3ccccc3)c2=O)cc1	A549 viability inconclusive, Nrf2 inh 12µM
Cn1c(=O)c2nc(SCC(=O)Nc3ccc(OC(F)(F)F)cc3)n(C)c2n(C)c1=O	none (no result: CCT modulator, Nrf2 inh, TCR act, AT treatment)
CC(=O)NC1=C(NC2CCS(=O)(=O)C2)C(=O)c2ccccc2C1=O (stereo not given)	CCT modulator -44
COc1ccc([C@]23Cc4ccccc4C(O2)C2=C(CCCC2=O)O3)cc1	none (no result: CCT modulator, A549 viability, Nrf2 inh, TCR act, Nrf2 ARE act)
OCCNc1c2ccccc2nc2c(F)c(F)c(F)c(F)c12	Nrf2 ARE act 11µM
CC1=C(C(=O)OC2CCCCCCC2)C(c2cccc(O)c2)NC(=O)N1 (stereo not given)	Nrf2 inh 26µM
COc1ccc(CCNc2ncnc3[nH]ncc23)cc1OC	Nrf2 inh inconclusive
CCCNS(=O)(=O)c1ccc(CCC(=O)Nc2cc(Cl)ccc2Oc2ccccc2)cc1	A549 viability inconclusive, Nrf2 inh 16µM
CN(C/C=C/c1ccccc1)Cc1cccc2ccccc12	Nrf2 inh inconclusive, AT treatment 39.8µM
COC(=O)c1c(NC(NC(=O)C(C)C)C(Cl)(Cl)Cl)sc2c1CCC2 (stereo not given)	Nrf2 inh 18µM
CCCS(=O)(=O)c1c(S(=O)(=O)CCC)c2cc(C(C)(C)C)ccn2c1C(=O)c1ccccc1	none (no result: CCT modulator, TCR act, AT treatment)
COc1cc(/C=C2\SC(=O)N(Cc3ccc(Cl)cc3)C2=O)cc([N+](=O)[O-])c1O	A549 viability 15µM, Nrf2 inh 15µM
CCCN(CC(=O)Nc1ccccc1OC)CC(=O)c1c(N)n(Cc2ccccc2)c(=O)n(C)c1=O	Nrf2 inh 13µM (no result: AT treatment)
CC(=O)NCCNC(=O)c1ccc(Sc2ccccc2)c([N+](=O)[O-])c1	CCT modulator -33
